Consider 15 compounds from PubChem BioAssay (NCI).

Some test systems named below: HCT-15 colon; HT29 colon; SNB-75 CNS; SNB-19 CNS; U251 CNS; PC-3 prostate; SK-MEL-5 melanoma; UACC-62 melanoma; LOX IMVI melanoma; SK-MEL-28 melanoma.
What all share (test): NCI-60 one-dose screen, 48 h (100 = growth as untreated, 0 = no growth, -100 = all killed)
Conditions in all cases: 10 µM unless noted

This is part of a sample that, as a whole, favours compounds with a hit. Of some 83,000 tested, about 20% had one in any assay.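 For each line, cells grew in 96-well plates with the test compound present at a single concentration for 48 hours.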 Unmarked numbers belong to inactive results. The source made the active and inactive calls. Rule for the calls: active = growth percent below 10; inactive = the rest.

Turning to `Nc1n[nH]c2ccc([C@@H]3Nc4c(F)cc5[nH]ncc5c4[C@H]4C5CCC(C5)[C@@H]34)cc12` (stereo not given in full), the growth in the assay with HCT-15 colon was 19.8%; with HT29 colon, 11.7%; with SNB-75 CNS, 7.8% (active); in the assay on SNB-19 CNS, 27.9%; in the assay on U251 CNS it was 14.3%; with PC-3 prostate, 22.8%. In addition, the growth in the assay on SK-MEL-5 melanoma was 4.3% (active); in the assay on UACC-62 melanoma, 38.1%; with LOX IMVI melanoma it was 20.3%; in the assay on SK-MEL-28 melanoma it was 49.2%.

For the compound `CC(C)(C)c1ccc(Cn2c(-c3nonc3N)nc3ccccc32)cc1`, the growth is 49.1% in the assay on HCT-15 colon; 41.6% in the assay with HT29 colon; 61.7% with SNB-75 CNS; 77.4% with SNB-19 CNS; 64.5% with U251 CNS; 67.4% with PC-3 prostate. Further, the growth with SK-MEL-5 melanoma is 74.9%; with UACC-62 melanoma it was 69.5%; in the assay on LOX IMVI melanoma, 70.2%; in the assay with SK-MEL-28 melanoma, 72.7%.

Regarding `CC1=NN(c2cccc(S(N)(=O)=O)c2)C(=O)C1`, the growth is 111% with HCT-15 colon; 104% in the assay with HT29 colon; 82.7% with SNB-75 CNS; 90.4% in the assay on SNB-19 CNS; 101% with U251 CNS; 80.1% in the assay on PC-3 prostate. For the same compound, the growth in the assay with SK-MEL-5 melanoma was 92.8%; in the assay with UACC-62 melanoma it was 89.7%; in the assay with LOX IMVI melanoma, 96.3%; in the assay with SK-MEL-28 melanoma it was 111%.

`COc1ccc(/C(=C\c2ccc3c(c2)OCO3)C(=O)Nc2nc3ccccc3s2)cc1`: the growth with HCT-15 colon was 93.2%; in the assay with HT29 colon it was 94.6%; with SNB-75 CNS it was 103%; in the assay with SNB-19 CNS it was 109%; with U251 CNS it was 101%; with PC-3 prostate it was 106%. Further, the growth is 98.9% in the assay on SK-MEL-5 melanoma, 102% in the assay on UACC-62 melanoma, 100% in the assay on LOX IMVI melanoma and 104% with SK-MEL-28 melanoma.

As for `O=C1c2ccccc2C2N1CCC1CCc3ccccc3N12` (stereo not given), the growth in the assay with HCT-15 colon is 94.5%; with HT29 colon it was 100%; in the assay on SNB-75 CNS it was 94.3%; in the assay on SNB-19 CNS, 96.2%; in the assay on U251 CNS, 89.7%; with PC-3 prostate, 76.3%. The growth was 98% in the assay on SK-MEL-5 melanoma, 82.2% in the assay with UACC-62 melanoma, 100% with LOX IMVI melanoma and 109% in the assay on SK-MEL-28 melanoma.

For `COc1cc(NC(C)CCCN)c2ncccc2c1Oc1ccc(Cl)cc1` (stereo not given), the growth in the assay with HCT-15 colon was 84.5%; in the assay with HT29 colon, 34.5%; in the assay with SNB-75 CNS, 78.7%; in the assay on SNB-19 CNS it was 91%; in the assay with U251 CNS, 72.7%; with PC-3 prostate, 63.9%. The growth is 81% with SK-MEL-5 melanoma, 91.1% with UACC-62 melanoma, 39.9% in the assay on LOX IMVI melanoma and 109% with SK-MEL-28 melanoma.

As to `COc1ccc(-c2nc(-c3ccccc3OCc3ccccc3OC)nc(C)c2C(C)=O)cc1`, the growth in the assay on HCT-15 colon was 78.9%; in the assay with HT29 colon, 56.9%; in the assay on SNB-75 CNS, 83.8%; in the assay on SNB-19 CNS, 93.7%; with U251 CNS it was 90.2%; in the assay on PC-3 prostate, 56.8%. Also, the growth in the assay on SK-MEL-5 melanoma was 91.3%; with UACC-62 melanoma it was 54.7%; with LOX IMVI melanoma, 98.7%; in the assay on SK-MEL-28 melanoma it was 101%.

Consider `NCCCOc1cc2ccccc2cc1C(=O)NCCCOc1cc2ccccc2cc1C(=O)Nc1ccc(Cl)cc1O`, for which the growth was -55.3% (active) with HCT-15 colon; -90.7% (active) with HT29 colon; -68.2% (active) in the assay on SNB-75 CNS; -65.9% (active) in the assay with SNB-19 CNS; -86.1% (active) with U251 CNS; -86.1% (active) with PC-3 prostate. In addition, the growth is -70% (active) in the assay with SK-MEL-5 melanoma, -88.6% (active) in the assay on UACC-62 melanoma, -89.6% (active) with LOX IMVI melanoma and -89.2% (active) with SK-MEL-28 melanoma.

Consider `CCOc1c(C#N)c2c(N)ncnc2n1C1OC(CO)C(O)C1O` (stereo not given), for which the growth with HCT-15 colon was 23.1%; in the assay on HT29 colon it was 22.6%; in the assay on SNB-75 CNS it was 62.4%; with SNB-19 CNS, 72.7%; in the assay with U251 CNS, 35.4%; with PC-3 prostate, 16.2%. Besides, the growth is 79% with SK-MEL-5 melanoma, 49.8% with UACC-62 melanoma, 18.9% in the assay on LOX IMVI melanoma and 20.4% with SK-MEL-28 melanoma.

As to `Cc1ccccc1CNc1ncnc2[nH]ncc12`, the growth is 108% in the assay on HCT-15 colon; 103% in the assay on HT29 colon; 94.8% in the assay with SNB-75 CNS; 95.5% with SNB-19 CNS; 99.8% in the assay with U251 CNS; 311% in the assay with PC-3 prostate. The growth is 106% with SK-MEL-5 melanoma, 97.8% in the assay on UACC-62 melanoma, 95% with LOX IMVI melanoma and 136% with SK-MEL-28 melanoma.

For `Oc1[nH]c2ccccc2c1/C=c1/ccc2c(c1)N=C(c1ccc(C(F)(F)F)cc1)N=2`, the growth in the assay with HCT-15 colon is 44.5%; in the assay with HT29 colon, 37.9%; in the assay with SNB-75 CNS, 48.7%; with SNB-19 CNS it was 61.6%; in the assay on U251 CNS, 32.5%; in the assay with PC-3 prostate it was 32.5%. The growth was 69.9% in the assay on SK-MEL-5 melanoma, 47.2% with UACC-62 melanoma, 43.4% in the assay on LOX IMVI melanoma and 52.8% with SK-MEL-28 melanoma.

On to `CC(=O)OC1Oc2ccccc2-c2oc3nc(=N)n(C)c-3cc21` (stereo not given), for which the growth in the assay with HCT-15 colon was 104%; in the assay with HT29 colon it was 109%; in the assay with SNB-75 CNS it was 112%; in the assay with SNB-19 CNS, 106%; in the assay on U251 CNS, 113%; in the assay on PC-3 prostate it was 97.4%. The growth is 108% in the assay with SK-MEL-5 melanoma, 106% with UACC-62 melanoma, 103% with LOX IMVI melanoma and 122% in the assay on SK-MEL-28 melanoma.

With `COc1ccc(C2C3=C(COC3=O)N(CCO)c3cc(OC)c(OC)cc32)cc1` (stereo not given), the growth with HCT-15 colon was 98.9%; in the assay on HT29 colon it was 95.1%; in the assay with SNB-75 CNS, 93.3%; in the assay with SNB-19 CNS, 109%; with U251 CNS, 101%; with PC-3 prostate it was 106%. Besides, the growth in the assay with SK-MEL-5 melanoma was 100%; in the assay on UACC-62 melanoma, 107%; in the assay on LOX IMVI melanoma, 101%; with SK-MEL-28 melanoma it was 115%.

Consider `Oc1ccc(Nc2ncnc3c2sc2ncccc23)cc1`, for which the growth in the assay on HCT-15 colon was 50.9%; in the assay with HT29 colon, 43.4%; with SNB-75 CNS, 40.9%; in the assay with SNB-19 CNS it was 27.6%; in the assay with U251 CNS it was 24.4%; with PC-3 prostate, 47.4%. Besides, the growth with SK-MEL-5 melanoma was 27.7%; in the assay with UACC-62 melanoma it was 3.13% (active); with LOX IMVI melanoma, 8.47% (active); with SK-MEL-28 melanoma it was 65.7%.

For the compound `CN(C)CCOc1nc2c3ccncc3cc(-c3cccc(Cl)c3)c2c2cnccc12`, the growth with HCT-15 colon is 22.1%; with HT29 colon it was 17%; with SNB-75 CNS it was 39.8%; in the assay on SNB-19 CNS, 28.4%; with U251 CNS it was 28%; in the assay on PC-3 prostate it was 30.1%. For the same compound, the growth with SK-MEL-5 melanoma is 10.8%; in the assay with UACC-62 melanoma, 24.6%; with LOX IMVI melanoma, 5.79% (active); with SK-MEL-28 melanoma, 13.3%.
